# Laboratory results reported in PubChem BioAssay (NCI).
# The panel holds about 83,000 compounds, 20% with a hit somewhere; the sample as a whole holds those more often.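 Treatment: one concentration, 48 hours, 96-well format. Scoring: percent growth, with anything below 10 considered active.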 A number with no mark means an inactive call. Activity calls are given as the source filed them.
# What was measured:
# Assay in all cases: NCI-60 one-dose screen, 48 h (100 = growth as untreated, 0 = no growth, -100 = all killed)
# Conditions in all cases: 10 µM unless noted
# [1] = system: NCI-H226 lung
# [2] = system: NCI-H322M lung
# [3] = system: HOP-62 NSCLC
# [4] = system: NCI-H460 lung
# [5] = system: HOP-92 NSCLC
# [6] = system: NCI-H522 lung
# [7] = system: A549/ATCC NSCLC
# [8] = system: 786-0 renal
# [9] = system: COLO 205 colon
# [10] = system: DU-145 prostate
# [11] = system: K-562 leukemia
# [12] = system: MALME-3M melanoma
# [13] = system: MDA-MB-231 breast
# [14] = system: RXF 393 renal
# [15] = system: SF-268 CNS
# [16] = system: SF-295 CNS
# [17] = system: SF-539 CNS
# [18] = system: UACC-257 melanoma
# [19] = system: M14 melanoma
Structure (SMILES),growth [1],growth [2] [%],growth [3],growth [4],growth [5],growth [6],growth [7] [%],growth [8],growth [9],growth [10],growth [11],growth [12],growth [13] [%],growth [14] [%],growth [15] [%],growth [16],growth [17],growth [18] [%],growth [19]
O=S1(=O)c2ccccc2Oc2ccccc21,100%,101,93.4%,99%,90.4%,78.2%,95.4,99.9%,109%,107%,114%,110%,110,90.7,107,91.8%,96.1%,103,101%
C=CC(=O)OC1CCC(C(C)(C)CC)CC1 (stereo not given),106%,110,103%,105%,115%,100%,109,105%,105%,113%,109%,110%,106,113,102,120%,105%,115,107%
C=C(C)COc1ccc(C(C)(C)C)cc1,95.8%,102,91.2%,104%,99.3%,90.8%,91.2,101%,104%,107%,106%,116%,102,99.5,99.8,101%,102%,82.6,102%
CCOC(=O)C(=O)CC(=O)c1ccccc1,86.6%,94.5,94.9%,-12.5% (active),79.6%,98.8%,96.5,103%,100%,102%,118%,100%,92.9,103,96.7,104%,100%,101,97.1%
CCOc1ccncc1[N+](=O)[O-],102%,110,99.1%,108%,102%,106%,97.5,106%,110%,108%,100%,,114,113,103,108%,108%,95.2,106%
CC(C)c1ccccc1NC(=O)N1CCC(C(C)C)CC1,95.4%,97.7,107%,107%,95.8%,106%,101,103%,117%,112%,99.4%,105%,117,101,115,,111%,95.8,107%
c1ccc(Oc2c3ccccc3nc3ccccc23)cc1,47.9%,56.3,16.1%,3.68% (active),8.21% (active),-27.4% (active),34.1,1.82% (active),-10.5% (active),8.05% (active),8.65% (active),,31.2,25.4,22.7,-39.1% (active),-19.6% (active),56.7,-13.2% (active)
Nc1ccc(F)c(Cl)c1F,91.3%,110,112%,101%,,108%,113,101%,118%,111%,100%,107%,101,97.1,106,107%,103%,118,97.2%
NC(CO)(CO)c1ccccc1,96.6%,101,100%,99.1%,88.1%,95.3%,100,106%,103%,101%,111%,105%,111,101,97.6,104%,104%,96.5,94.9%
CCOC(=N)CC(=O)Nc1cccc(C)c1Cl,84.5%,99.6,102%,105%,89.1%,110%,106,106%,100%,107%,122%,,89.5,97.5,101,97.2%,99.6%,103,94.9%
CN1C(=O)NC(c2ccc(Cl)cc2)(c2ccc(Cl)cc2)C1=O,94.1%,119,125%,111%,58.4%,108%,115,106%,122%,102%,70.1%,108%,99.8,62,102,102%,111%,118,100%
Clc1ccc(C(SCc2ccccc2)SCc2ccccc2)cc1,86.3%,111,92.1%,98.3%,83%,80.5%,97.6,111%,90.1%,,92.7%,75.8%,99.9,88,91,102%,97.2%,88.2,88.2%
NC(=O)NCCO,95%,109,102%,104%,111%,95.2%,93,107%,116%,110%,99.2%,97.4%,,102,101,95.6%,103%,97.8,107%
Oc1cccnc1CN1CCCC1,97.9%,102,111%,107%,79.7%,97.1%,98.2,,103%,113%,99.5%,107%,105,116,104,113%,102%,98.3,112%
COc1c(CNC(=O)CCl)cc2[nH]c(C)cc2c1CNC(=O)CCl,69.4%,67.4,70.4%,31.5%,107%,-2.03% (active),56.4,68%,54.8%,65.8%,63.5%,82%,87.7,60.8,59.4,64.7%,72.3%,51.9,47.3%
OCc1cccnc1,103%,106,99.8%,103%,98.4%,108%,92.2,107%,107%,111%,117%,121%,103,112,97.7,99%,95.3%,91.2,98.2%
O=S(Cc1ccccc1)/C(=C/NC(=S)Nc1ccccc1)c1ccccc1 (stereo not given),101%,99.7,94.9%,107%,101%,77%,95.9,110%,101%,104%,106%,,108,116,99.2,114%,99.7%,98,98.5%

Structure (SMILES),growth [1],growth [2] [%],growth [3],growth [4],growth [5],growth [6],growth [7] [%],growth [8],growth [9],growth [10],growth [11],growth [12],growth [13] [%],growth [14] [%],growth [15] [%],growth [16],growth [17],growth [18] [%],growth [19]
Cc1ccc2nc(-c3ccc(N=Cc4ccccc4O)cc3)sc2c1,70.7%,82.8,77.9%,104%,,61.3%,71.9,77.5%,140%,96.8%,84.8%,90.3%,62.2,83.4,97.7,109%,89.3%,78.8,78.4%
CSc1cnc2ccccc2n1,103%,94.4,84.7%,102%,99.6%,80%,82.8,107%,116%,115%,106%,88.7%,95.7,111,105,97.9%,,91.3,97.3%
COc1ccc2c(Cl)cc(NC(=O)Nc3c(C)cccc3C)nc2c1,4.58% (active),54,6.88% (active),31.4%,41.3%,78.1%,43.3,21%,58.7%,82.6%,72.6%,-1.2% (active),62.7,36.3,81.1,0.445% (active),90.1%,76.8,85.6%
CC(=O)C1C(=O)C(=O)N(c2cccc([N+](=O)[O-])c2)C1=O (stereo not given),92.3%,114,105%,105%,95.6%,104%,109,96.8%,111%,,112%,124%,107,110,109,107%,108%,97.4,104%
CCCCN(C=S)CCCC,87.4%,105,81.3%,101%,93.8%,91.6%,86.4,101%,99.1%,112%,113%,101%,104,101,105,99.1%,,99.6,94.8%
O=C1CSc2ccccc2N1,111%,109,101%,107%,,104%,96.5,117%,108%,116%,122%,108%,115,120,104,110%,129%,101,113%
CCCCCCCCCCCCCCCCCC(=O)NCCNC(=O)CCCCCCCCCCCCCCCCC,107%,72.4,89.8%,98.8%,37.4%,98.7%,94.5,91.9%,84.5%,97.5%,57.4%,93.5%,75.3,109,89.3,100%,96.9%,105,95.6%
ClCC(Cl)C1CCC(Cl)C(Cl)C1 (stereo not given),119%,107,111%,107%,105%,102%,98.2,96.8%,109%,102%,105%,99.5%,113,125,98.1,95.9%,96.6%,101,101%
CN(C(=S)S(=O)(=O)C12CC3CC(CC(C3)C1)C2)c1ccccc1,93.3%,114,116%,110%,71.2%,46.1%,95.1,89.8%,88.5%,95.3%,72%,108%,88.9,111,94.5,105%,97.6%,87.3,107%
N#Cc1ccc2nc[nH]c2c1,90.9%,108,110%,107%,,102%,101,106%,112%,101%,106%,102%,120,109,104,107%,113%,97.9,107%
CCCCCCCCCc1ccc(OC(C)=O)cc1,99.7%,96.8,113%,103%,98.2%,99.4%,98.9,101%,113%,103%,101%,103%,110,111,101,96.6%,92.8%,110,99.5%
O=[N+]([O-])c1ccc2[nH]c(=S)n(/C=C(/c3ccc(Cl)cc3Cl)S(=O)(=O)Cc3ccc(Cl)cc3Cl)c2c1,106%,100,90.3%,108%,112%,88.6%,83.3,94.6%,99%,102%,102%,,96.2,109,97,97.4%,99.6%,86.5,
O=c1cc(Cl)nc2ccccn12,106%,107,103%,106%,94%,99.7%,107,108%,127%,110%,110%,117%,120,106,112,106%,102%,107,107%
CC(=O)N(C(C)=O)c1ccc(C)cc1,96.2%,102,105%,107%,,113%,104,92.7%,119%,107%,99.1%,97.2%,102,104,96.9,93.5%,98%,110,114%
CCOC(=O)CSCCC#N,98.3%,101,82.3%,106%,102%,96.3%,101,93.5%,107%,108%,112%,106%,110,97.8,101,94.7%,92.2%,95.4,94.9%
Cc1ccc2nc(N)nnc2c1,103%,112,105%,112%,71.9%,99%,109,98.4%,141%,98.4%,108%,,127,,98.2,118%,103%,127,99.2%
COC(c1ccc2c(c1)OCO2)C(C)Br (stereo not given),93.1%,100,82.8%,104%,74.9%,84.6%,94,112%,94.5%,109%,87.3%,98.3%,94.8,99.9,107,101%,92.5%,,97.1%
